# Structures can show the parent of a compound that is named as a salt. ± gives the standard deviation of the averaged measurements.
# Test system: TDF
# Assay: cell number relative to DMSO (% of DMSO); higher = more cells (less growth inhibition / toxicity)
# Details: concentration: 10 µM; 24 h
# Procedure, shortened: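 H1.0 nuclear intensity or cell number is stated as percent of the plate control, based on the median of replicates, and HCC1569 values were smoothed for positional effects. These came from HCC1569 and TDF cells treated with compounds at 10 µM for 24 h at 37 °C in triplicate, then fixed in 3.7% formaldehyde and stained with a rabbit anti-H1.0 antibody, an AlexaFluor 647 secondary and DAPI.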
# 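Further: TDF denotes transformed human dermal fibroblasts of mesenchymal origin.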
row,SMILES,cell number
1,NC(=O)c1ccc2nc(-c3ccc(Oc4ccc(Cl)cc4)cc3)[nH]c2c1 [Chk2 Inhibitor II],100
2,CC1(C)CCC(C)(C)c2cc(C3(c4ccc(C(=O)O)cc4)OCCO3)ccc21,99
3,COc1cc2ncnc(Nc3ccc(O)c(Br)c3)c2cc1OC [JAK3 Inhibitor II],115
4,COc1ccc(C(=O)/C(Cc2cc(OC)c(OC)c(OC)c2)=C(\C(=O)[O-])c2ccc3c(c2)OCO3)cc1.[Na+],98.7
5,CC(C)(C)NCC(O)COc1nsnc1N1CCOCC1 (stereo not drawn) [S(-)-Timolol maleate],104
6,C=C1C(=O)C23C(O)C1CCC2C12COC3(O)C(O)C1C(C)(C)CCC2O (stereo not given) [Rubescensin A],99
7,CCCN1CCCC[C@H]1C(=O)Nc1c(C)cccc1C.Cl.O,103
8,S=C(Nc1ccccc1)Nc1nccs1 [1-Phenyl-3-(2-thiazolyl)-2-thiourea],86.9
9,NC(=NCc1ccccc1)NC(=O)c1nc(Cl)c(N)nc1N [Benzamil],99.9
10,"CCCCCC=CCC1OC1CC=CCC=CCCCC(=O)O (stereo not given) [11,12-Epoxyeicosatrienoic acid]",110
11,COc1ccc(-c2cc(=O)c3c(O)cc(O)cc3o2)cc1O [Diosmetine],101
12,CCCS(=O)(=O)Nc1ccc(F)c(C(=O)c2c[nH]c3ncc(Cl)cc23)c1F,92.9
13,"C[C@H](CCC(=O)O)[C@H]1CC[C@H]2[C@@H]3C[C@H](O)[C@@H]4C[C@H](O)CC[C@]4(C)[C@H]3CC[C@]12C [(3alpha,5beta,6alpha)-3,6-dihydroxycholan-24-oic acid]",98.6
14,Cc1ccc(OCCSc2ncccn2)c(Br)c1 [2-{[2-(2-bromo-4-methylphenoxy)ethyl]sulfanyl}pyrimidine],105
15,O=C1NC(=O)C(c2cn(CCCO)c3ncccc23)=C1c1cnccn1 [GSK-3b Inhibitor XI],119
16,CC(C)c1ccc2oc3nc(N)c(C(=O)O)cc3c(=O)c2c1,109
17,Cc1cncc2cccc(S(=O)(=O)N3CCCN(C(=O)CN)CC3C)c12.Cl.Cl.O (stereo not given) [Rho Kinase Inhibitor IV],42.8
18,CC(NC(=O)C(C#N)=Cc1ccc(O)c(O)c1)c1ccccc1 (stereo not given) [Tyrphostin AG 835],87.3
19,"COc1ccc(/C=C\c2cc(OC)c(OC)c(OC)c2)cc1O [2-methoxy-5-[(Z)-2-(3,4,5-trimethoxyphenyl)ethenyl]phenol]",11.5
20,C=CC(C)(O)CCC1C(=C)CCC2C(C)(C)CCCC12C (stereo not given) [Manool],87.8

row,SMILES,cell number
1,CCCCCCCCCCCCCCC(F)C(=O)O (stereo not given) [2-Fluoropalmitic acid],102
2,CC(=O)OCC[N+](C)(C)C [Acetylcholine],103
3,COc1cc(Oc2ccnc3cc(OC)c(OC)cc23)ccc1NC(=O)NC(C)c1nccs1 (stereo not given),47
4,CCOC(=O)c1ncn2c1CN(C)C(=O)c1cc(F)ccc1-2 [Flumazenil],97.3 ± 3.1
5,COC1C=COC2(C)Oc3c(C)c(O)c4c(O)c(cc(O)c4c3C2=O)NC(=O)C(C)=CC=CC(C)C(O)C(C)C(O)C(C)C(OC(C)=O)C1C (stereo not given),105
6,COc1c2c(nc3ccccc13)OC(C(C)(O)CO)C2 (stereo not given) [Dubinidine],104 ± 5.6
7,O=c1cc(-c2ccc(O)c(O)c2)oc2cc(O)c(C3OC(CO)C(O)C(O)C3O)c(O)c12 (stereo not given) [Homoorientin],96.2
8,CCCn1c(=O)c2[nH]c(-c3ccc(OCC(=O)NCCN)cc3)nc2n(CCC)c1=O [Xanthine amine congener],104
9,O=C1c2ccccc2-n2c1nc1ccccc1c2=O [Tryptanthrin],53.6
10,Cl.Cl.OCCN1CCN(CCCN2c3ccccc3Sc3ccc(C(F)(F)F)cc32)CC1 [Fluphenazine.2HCl],107
11,"Cl.Cl.O=S(=O)(NCCNCC=Cc1ccc(Br)cc1)c1cccc2cnccc12 [H-89, Dihydrochloride]",110
12,COc1ccc(-c2coc3cc(O)ccc3c2=O)cc1 [Formononetin],103
13,Nn1nnc2ccccc21 [1-Aminobenzotriazole],107
14,CC(=O)c1ccc(S(=O)(=O)NC(=O)NC2CCCCC2)cc1 [Acetohexamide],107
15,C[C@@H](Nc1ncnc2[nH]c(-c3ccc(O)cc3)cc12)c1ccccc1,64.8
16,"CCCCCC(O)CCC1C(O)CC(=O)C1CCCCCCC(=O)O (stereo not given) [13,14-Dihydro-prostaglandin E1]",104
17,CN(C)CCN(Cc1cccs1)c1ccccn1.Cl [Methapyrilene hydrochloride],95.7
18,Cn1c(=O)c(-c2c(Cl)cccc2Cl)cc2cnc(Nc3cccc(C(=O)O)c3)nc21,111
19,CC(C)(C)OC(=O)CN(Cc1ccc(Cl)cc1)Cc1ccc([N+](=O)[O-])s1,105
20,C[N+](C)(C)CCOC(N)=O.[Cl-] [Carbachol],120

# — the supplement of paper PMC7156485
